According to PubChem BioAssay:
The source made the active and inactive calls.

Key:
[1] = system: PRMT1 (protein arginine N-methyltransferase 1); experiment: PRMT1 binders on small-molecule microarrays, primary screen, biochemical, small-molecule microarray, 635 nm fluorescence (AID 1088); conditions: small-molecule microarray binding, higher = more signal;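 further: binding of Prmt1 protein to compounds spotted on small-molecule microarray slides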
[2] = yeast growth modulation, basal conditions, primary screen, YJM789 clinical isolate, OD600, 24 h (AID 1089);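 further: growth of clinical yeast isolate S. cerevisiae YJM 789 seeded 1000 cells per well; test concentration not given here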; conditions: S. cerevisiae YJM789 growth, higher = more signal, called active from +8 up or from −8 down
[3] = fission yeast growth modulation, primary screen, strain 972, OD600, 24 h, no modulator (AID 1090);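 further: basal condition with compound alone and no growth modifier present; test concentration not given here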; conditions: S. pombe 972 growth, higher = more signal, called active from +8 up or from −8 down
[4] = S. cerevisiae growth modulation with rapamycin, primary screen, strain BY4716, OD600, 96 h (AID 1091); conditions: higher = more signal, called active from +8 up or from −8 down; further: test concentration not given here
[5] = molecular target: Torsin-1A-interacting protein 2 (Homo sapiens) (UniProt Q8NFQ8); experiment: LULL1 binders on small-molecule microarray, primary screen, cell lysate, human LULL1 lysate, 635/667 nm fluorescence (AID 1092); conditions: hLULL1 lysate binding, 635 nm fluorescence, higher = more signal;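 further: probe is lysate of COS7 cells overexpressing human LULL1; score merges per-feature 667 nm fluorescence with signal-to-noise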
[6] = E. coli growth modulation, two-sided OD650, primary screen, E. coli filamentation project, strain DRC41, 24 h (AID 1093); conditions: OD650, 24 h, higher = more signal, called active from +8 up or from −8 down;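 further: MC1000 strain lacking acrAB efflux and sulA so SOS filamentation is blocked; test concentration not given here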
[7] = small-molecule microarray binders of probe aLefty2, primary screen, biochemical, biotinylated probe, 635/667 nm fluorescence (AID 1094); conditions: higher = more signal;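 further: score merges spot fluorescence near 667 nm with spot signal-to-noise ratio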
[8] = system: Noggin (protein binding on small-molecule microarray); experiment: Noggin binders on small-molecule microarray, primary screen, biochemical, 635/667 nm fluorescence (AID 1095); conditions: 635 nm fluorescence, higher = more signal;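 further: score merges 667 nm feature fluorescence with signal to noise over triplicate slides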
[9] = molecular target: Neurogenic locus notch homolog protein 3 (Homo sapiens) (UniProt Q9UM47); experiment: NOTCH3 binders on small-molecule microarray, primary screen, biochemical, 635/667 nm fluorescence (AID 1096); conditions: NOTCH3 binding, 635 nm fluorescence, higher = more signal
[10] = small-molecule microarray binders of probe aEGFR, primary screen, biochemical, biotinylated probe, 635/667 nm fluorescence (AID 1097); conditions: higher = more signal;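 further: probe is a biotinylated anti-EGFR antibody binding compounds printed on slides; score combines fluorescence near 667 nm and signal to noise of each spot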

Neurogenic locus notch homolog protein 3 (Homo sapiens), sequence (Q9UM47 whole entry, looked up): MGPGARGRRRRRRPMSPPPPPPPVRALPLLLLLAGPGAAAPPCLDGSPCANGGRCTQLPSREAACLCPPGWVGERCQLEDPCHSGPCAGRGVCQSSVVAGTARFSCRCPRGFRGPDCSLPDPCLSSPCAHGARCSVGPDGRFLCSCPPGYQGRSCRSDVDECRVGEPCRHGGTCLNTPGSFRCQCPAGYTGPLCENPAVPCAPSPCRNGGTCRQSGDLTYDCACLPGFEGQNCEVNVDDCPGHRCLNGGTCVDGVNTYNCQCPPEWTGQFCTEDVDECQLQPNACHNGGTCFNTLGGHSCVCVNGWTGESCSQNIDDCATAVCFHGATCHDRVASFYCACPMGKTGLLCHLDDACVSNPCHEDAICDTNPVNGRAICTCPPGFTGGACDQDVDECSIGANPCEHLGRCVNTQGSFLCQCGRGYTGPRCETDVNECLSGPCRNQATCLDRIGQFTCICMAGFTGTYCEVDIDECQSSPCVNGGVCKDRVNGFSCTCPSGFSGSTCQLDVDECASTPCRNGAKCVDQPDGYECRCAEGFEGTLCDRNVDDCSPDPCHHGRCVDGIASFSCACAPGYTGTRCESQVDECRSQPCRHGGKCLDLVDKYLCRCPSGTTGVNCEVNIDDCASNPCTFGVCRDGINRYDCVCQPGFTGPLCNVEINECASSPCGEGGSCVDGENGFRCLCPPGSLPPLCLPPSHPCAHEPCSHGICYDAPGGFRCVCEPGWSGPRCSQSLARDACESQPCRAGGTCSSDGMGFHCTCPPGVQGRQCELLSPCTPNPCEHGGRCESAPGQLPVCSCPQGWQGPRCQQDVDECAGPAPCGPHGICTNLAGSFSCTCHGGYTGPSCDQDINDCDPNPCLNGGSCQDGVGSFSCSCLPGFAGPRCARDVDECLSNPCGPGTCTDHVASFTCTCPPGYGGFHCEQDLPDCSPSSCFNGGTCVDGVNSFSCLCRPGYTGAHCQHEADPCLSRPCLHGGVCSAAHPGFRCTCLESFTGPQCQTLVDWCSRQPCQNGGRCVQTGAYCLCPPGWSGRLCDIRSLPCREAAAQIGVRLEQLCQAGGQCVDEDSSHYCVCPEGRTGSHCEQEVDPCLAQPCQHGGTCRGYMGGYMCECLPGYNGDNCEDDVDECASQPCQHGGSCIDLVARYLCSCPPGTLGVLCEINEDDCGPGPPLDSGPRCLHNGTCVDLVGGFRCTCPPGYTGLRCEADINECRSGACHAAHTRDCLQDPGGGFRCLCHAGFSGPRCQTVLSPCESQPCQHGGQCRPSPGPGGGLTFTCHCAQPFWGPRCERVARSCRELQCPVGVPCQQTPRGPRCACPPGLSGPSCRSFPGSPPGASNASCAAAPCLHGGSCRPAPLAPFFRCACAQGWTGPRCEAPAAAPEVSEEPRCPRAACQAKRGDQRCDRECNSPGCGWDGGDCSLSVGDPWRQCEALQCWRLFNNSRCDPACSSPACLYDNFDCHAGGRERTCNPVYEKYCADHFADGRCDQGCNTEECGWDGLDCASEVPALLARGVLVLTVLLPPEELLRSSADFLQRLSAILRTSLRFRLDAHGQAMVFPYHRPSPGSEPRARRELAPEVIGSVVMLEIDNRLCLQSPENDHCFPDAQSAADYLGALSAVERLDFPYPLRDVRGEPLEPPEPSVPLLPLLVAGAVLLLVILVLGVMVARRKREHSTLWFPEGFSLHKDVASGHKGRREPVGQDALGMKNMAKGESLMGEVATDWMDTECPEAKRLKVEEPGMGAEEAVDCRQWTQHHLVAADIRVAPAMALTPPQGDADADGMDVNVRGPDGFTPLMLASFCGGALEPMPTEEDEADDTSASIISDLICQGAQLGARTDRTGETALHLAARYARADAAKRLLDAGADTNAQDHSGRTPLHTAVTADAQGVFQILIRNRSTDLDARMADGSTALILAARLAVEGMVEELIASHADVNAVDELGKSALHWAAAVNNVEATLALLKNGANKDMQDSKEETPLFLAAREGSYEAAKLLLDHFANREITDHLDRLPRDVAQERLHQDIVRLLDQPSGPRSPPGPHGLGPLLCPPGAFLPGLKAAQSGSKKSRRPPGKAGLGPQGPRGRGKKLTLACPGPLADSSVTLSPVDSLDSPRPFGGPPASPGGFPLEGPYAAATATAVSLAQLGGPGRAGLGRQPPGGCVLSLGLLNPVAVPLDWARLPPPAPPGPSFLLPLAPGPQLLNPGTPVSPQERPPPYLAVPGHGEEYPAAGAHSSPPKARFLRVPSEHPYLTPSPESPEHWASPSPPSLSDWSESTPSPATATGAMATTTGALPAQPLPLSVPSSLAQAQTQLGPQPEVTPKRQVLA
Torsin-1A-interacting protein 2 (Homo sapiens), sequence (Q8NFQ8 whole entry, looked up): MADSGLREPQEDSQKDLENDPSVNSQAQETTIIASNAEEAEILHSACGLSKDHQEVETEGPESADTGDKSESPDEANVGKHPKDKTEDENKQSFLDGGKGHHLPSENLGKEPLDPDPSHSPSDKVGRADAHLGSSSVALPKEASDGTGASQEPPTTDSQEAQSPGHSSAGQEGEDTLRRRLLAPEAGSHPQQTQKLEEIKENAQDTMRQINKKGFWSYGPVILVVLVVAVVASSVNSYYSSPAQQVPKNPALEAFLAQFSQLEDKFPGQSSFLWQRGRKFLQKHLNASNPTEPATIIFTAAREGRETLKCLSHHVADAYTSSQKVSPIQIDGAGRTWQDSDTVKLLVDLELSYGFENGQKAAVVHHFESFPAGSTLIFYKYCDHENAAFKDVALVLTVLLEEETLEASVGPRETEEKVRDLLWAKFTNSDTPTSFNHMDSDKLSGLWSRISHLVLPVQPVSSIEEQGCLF

SMILES	composite z-score [1]	z-score [2]	z-score [3]	z-score [4]	composite z-score [5]	z-score [6]	composite z-score [7]	composite z-score [8]	composite z-score [9]	composite z-score [10]
CCCN1C(=O)[C@@]2(c3ccc([N+](=O)[O-])cc3)CC(=O)N(C3CCCCC3)[C@@H]2c2ccc(CO)cc21	0.254	-0.383 (inactive)	1.29 (inactive)	-0.117 (inactive)	-0.298	-0.0384 (inactive)	0.198	0.73	-0.327	0.0785
COc1ccc([Si](C)(C)[C@H]2[C@H](CC(=O)N3CCC[C@H]3CO)O[C@@]3(C(=O)N(Cc4cccc(N5CCCCC5=O)c4)c4ccccc43)[C@@H]2C)cc1	1.52	-0.439 (inactive)	0.294 (inactive)	-1.23 (inactive)	1.98	0.561 (inactive)	-0.174	1.23	1.09	-0.139
[N-]=[N+]=Nc1ccccc1C[C@@]1(C(=O)NCC(O)CO)N=C(c2ccc(OCCCO)cc2)O[C@@H]1c1ccccc1N=[N+]=[N-] (stereo not given in full)	0.9	-0.961 (inactive)	0.0801 (inactive)	0.23 (inactive)	3.37	0.616 (inactive)	0.285	0.0196	0.298	0.0001
COc1ccc([Si](C)(C)[C@H]2[C@H](CCO)O[C@@]3(C(=O)N(Cc4ccccc4)c4ccc(NC(=O)[C@H](C)O)cc43)[C@@H]2C)cc1	1.44	2.75 (inactive)	0.215 (inactive)	5.82 (inactive)	2.24	0.25 (inactive)	0.0092	-0.227	0.149	0.148
COc1ccc(NN2C(C(O)c3ccc(F)cc3)C=CC3C(=O)N(C4CCCCC4)C(=O)C32)cc1 (stereo not given)	1.56	0.0646 (inactive)	1.09 (inactive)	0.91 (inactive)	3.24	-0.637 (inactive)	0.12	0.169	1.07	0.0903
[N-]=[N+]=Nc1ccccc1C[C@]1(C(=O)N2CCCCC2)N=C(c2ccc(OCCCO)cc2)O[C@H]1c1ccccc1	1.33	-0.44 (inactive)	-9.22 (active)	0.926 (inactive)	2.74	1 (inactive)	0.131	0.595	1.1	0.279
CN(C)CCCCCCNC(=O)[C@@H]1C[C@@H]2C(=O)N[C@@H](CCCC[N+](C)(C)C)C(=O)N2[C@@H]1c1cccc(OCCO)c1	-0.357	-3.6 (inactive)	-1 (inactive)	-1.17 (inactive)	2.79	0.797 (inactive)	0.141	-0.349	0.363	-0.108
CCOC(=O)C[C@H]1[C@H](OC(=O)Cc2ccc3c(c2)OCO3)[C@@H](NC(=O)CC(C)C)c2cc(OCCCO)ccc2N1C(=O)c1ccc2ccccc2n1	0.516	-0.0651 (inactive)	-0.943 (inactive)	-0.0443 (inactive)	0.452	0.431 (inactive)	-0.145	0.988	0.647	-0.178
CN(C)CCCC[C@@H]1NC(=O)[C@H]2C[C@@H](C(=O)NCCCCCCNC(=O)CS)[C@@H](c3cccc(OCCO)c3)N2C1=O	-0.174	-0.522 (inactive)	-0.221 (inactive)	-0.195 (inactive)	0.935	-0.12 (inactive)	0.0141	-0.0227	-0.289	-0.146
COC(=O)[C@@]1(Cc2ccc(F)cc2)[C@@H]2C(=CC(=O)[C@H]2CC(=O)C(=O)N2CCCC2)CN1C(=O)c1ccccc1	1.55	-0.403 (inactive)	0.0239 (inactive)	0.413 (inactive)	3.6	-0.074 (inactive)	1.34	1.32	1.13	1.08
CN1C2C=C(c3ccc(CO)cc3)C(C3C(=O)N(C(N)=O)C(=O)C32)C1C1CC1 (stereo not given)	0.132	-1.07 (inactive)	-0.257 (inactive)	1.2 (inactive)	-0.0967	0.214 (inactive)	-0.178	-0.4	-0.607	-0.201
CS(=O)(=O)CCOC(=O)C1=CC(CCCO)=CC(C2CC2)N(Cc2sc3ccccc3c2Cl)C=C1C(=O)OCCS(C)(=O)=O (stereo not given)	1.13	-0.853 (inactive)	-5.1 (inactive)	-1.47 (inactive)	3.09	0.189 (inactive)	0.247	0.482	1.09	0.0432
C[N+](C)(C)CCCC[C@@H]1NC(=O)[C@H]2C[C@@H](C(=O)O)[C@@H](c3ccc(O)cc3)N2C1=O	0.777	-1.56 (inactive)	-1.28 (inactive)	-0.5 (inactive)	2.61	1.26 (inactive)	-0.0481	0.447	0.5	-0.158
Cc1ccc(S[C@]2(C(=O)NCc3ccccc3)CC(=O)N(Cc3ccccc3C(F)(F)F)[C@@H]2c2ccc(CO)cc2I)cc1	1.3	-1.53 (inactive)	-4.08 (inactive)	0.899 (inactive)	1.93	0.322 (inactive)	-0.0593	-0.86	-0.582	-0.282
COCCCNC(=O)[C@@]1(Cc2ccccc2I)c2ccccc2C(=O)N(C2CCCCC2)[C@H]1c1ccc(CO)cc1	1.51	-1.83 (inactive)	-0.856 (inactive)	-1.11 (inactive)	2.97	0.0355 (inactive)	-0.106	0.556	0.337	-0.0512
